PI5P4Ka inh = qHTS for Inhibitors of phosphatidylinositol 5-phosphate 4-kinase (PI5P4K). Phosphatidylinositol 5-phosphate 4-kinase type-2 alpha (Homo sapiens), P48426. PI5P4Kalpha enzyme, ADP-Glo luminescence, 60 min; stronger effect = lower value. max response, %. hit rate 1.2% among 330,000; active = max response of -50% or lower; inconclusive = between -30% and -50%; inactive = -30% or higher; also: value at the top dose of about 77 µM; % is scaled to controls: 0 for no effect and ±100 for the full control effect
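ADP-Glo luminescence end-point after a 60 min room-temperature kinase reaction. PI5P4Kalpha and substrate in HEPES pH 7.4 buffer with EGTA, 0.1% CHAPS and 5% DMSO; ATP at 5 microM final.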
PLK1 PBD block = qHTS for Inhibitors of PLK1-PDB (polo-like kinase 1 - polo-box domain): Primary Screen; Potency, µM, inactives show max response, negative = inhibition, actives largely listed as inhibitors; AID 720504, 2013; hit rate 2.8% among 360,000; Plk1 PBD binding of FITC phosphopeptide, fluorescence polarization; also: potency is read from the fitted curve at half-maximal effect; series mostly up to about 57 µM; % is scaled to controls: 0 for no effect and ±100 for the full control effect; nearly all actives have a fitted effect of over 65% in size
GCN5L2 inh = qHTS Assay for Inhibitors of GCN5L2; Histone acetyltransferase KAT2A (Homo sapiens), Q92830; GCN5L2 HAT assay, ThioGlo1 CoA-SH fluorescence; Potency, µM (doses to about 58.9 µM), for inactives: top-dose activity change, negative = inhibition, most hits filed as inhibitors; hit rate 0.21% among 390,000; AID 504327, 2011; also: potency is read from the fitted curve at half-maximal effect; % is scaled to controls: 0 for no effect and ±100 for the full control effect
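qHTS, 1536-well. 20nM enzyme, pH 7.5 HEPES/EDTA/Tween-20 buffer; 15 min compound preinc., RT. Start: 75uM H3(1-25), 70uM AcCoA, 50uM ThioGlo1. Read Ex340/Em540 at t=0 (autofluorescence flag) and t=20 min.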
HP1b chromo inh = HTS for Inhibitors of HP1-beta Chromodomain Interactions with Methylated Histone Tails. hit rate 0.56% among 390,000. AlphaScreen HP1-beta / biotin-H3K9me3 peptide binding. AID 540317, 2011. Potency, µM (titrated, usually from 114 µM), without a hit: top-dose activity change, negative = inhibition, most hits filed as inhibitors. Chromobox protein homolog 1 (Homo sapiens), P83916; also: potency is read from the fitted curve at half-maximal effect; nearly all actives have a fitted effect of over 70% in size
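Compound inhibition of the preformed complex between 50 nM HP1-beta and 50 nM biotinylated H3K9me3 peptide was read by AlphaScreen. Buffer was PBS pH 7.4 with 0.01% Tween-20. Incubations ran 30 min at room temperature, with 10 ug/mL donor/acceptor beads.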
JMJD2A Tudor = qHTS Assay for Inhibitors of JMJD2A-Tudor Domain | Potency, µM (highest dose often 114 µM), for the others: at the top dose activity change, negative = inhibition, most hits filed as inhibitors | AlphaScreen JMJD2A-Tudor / H3K4me3 peptide binding | Lysine-specific demethylase 4A (Homo sapiens), O75164 | hit rate 4.4% among 390,000; also: potency is read from the fitted curve at half-maximal effect; % is scaled to controls: 0 for no effect and ±100 for the full control effect; nearly all actives have a fitted effect of over 50% in size
BAZ2B inh = qHTS Assay for Inhibitors of BAZ2B; Potency, µM (titrated, usually from 114 µM), without a hit: at the highest dose activity change, negative = inhibition, usual class: inhibitors; AlphaScreen BAZ2B-H3K14Ac peptide displacement; hit rate 4.4% among 360,000; AID 504333, 2011; also: potency is read from the fitted curve at half-maximal effect; % is scaled to controls: 0 for no effect and ±100 for the full control effect; nearly all actives have a fitted effect of over 60% in size
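Complex of BAZ2B and biotin-H3K14Ac (50 nM apiece) forms over 30 min at RT, then faces library compounds up to 110 uM for another 30 min; AlphaScreen beads added, 20 min dark incubation, luminescence read.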
The depositor's hits bear a star; u = inconclusive; x = no result given; [ ] = another dose, or the depositor's remark. A selection: hits, their analogues and other compounds. The true share with any hit is near 7%. Unless noted, calls follow the shape of the dose curve; as a rule, active = well fitted curve in the direction sought with a large enough effect; inconclusive = small, poorly fitted or top-dose-only effect, or another doubt; inactive = no such curve, though single readings can be large; an effect the other way counts as inactive or inconclusive.

SMILES | PI5P4Ka inh | PLK1 PBD block | GCN5L2 inh | HP1b chromo inh | JMJD2A Tudor | BAZ2B inh
Cc1ccc(OCc2n[nH]c(=S)n2C2CCCCC2)cc1 | x | u | -17% | -11% | 56µM* | -34%
COc1cc(/C=C/C(=O)O)cc(S(=O)(=O)Nc2ccc3nc(SC)sc3c2)c1OC | 3 | -1% | -5% | 14% | -14% | x
Cc1ccc(O)c(NS(=O)(=O)c2cccc3nsnc23)c1 | -11 | u | -27% | u | u | 45µM*
CCOC(=O)C(Sc1cc(C)nc(N)n1)C(C)=O (configuration not stated) | -8 | -29% | -2% | 3% | 56µM* | -1%
COc1cccc(C(=O)N/N=C/c2ccc(Oc3ccc([N+](=O)[O-])cn3)c(OC)c2)c1 | -27 | u | -21% | -13% | -34% | -33%
Cc1ccc(S(=O)(=O)N2CCCCC2)cc1NC(=O)CSc1nnc(C2CC2)n1N | -6 | -12% | -3% | 46% | -8% | x
CCn1ccnc1CN1CCCC(CO)(Cc2cccc(OC)c2)C1 (configuration not stated) | 0 | -10% | -3% | 17% | -25% | 89µM*
CCn1cnc2c(Nc3ccc(Cc4cccnc4)cc3)nc(C#N)nc21 | x | x | x | x | -23% | x
CCN1CCN(C(c2ccc(C(F)(F)F)cc2)c2ccc3cccnc3c2O)CC1 (configuration not stated) | -29 | 3.8µM* | 2% | u | 50µM* | 28µM*
CCN1CCN(c2nc(-c3cccnc3)nc3ccccc23)CC1 | x | -8% | 2% | 5% | 89µM* | -34%
CNc1ccc(Br)cc(C(=O)/C=C/c2ccc(Cl)cc2Cl)c1=O | -29 | u | 2% | u | 56µM* | u
Cc1ccc(C2CC(=O)C(C=NCCN3CCN(C(=S)Nc4ccc(F)cc4)CC3)=C(O)C2)cc1 (configuration not stated) | -7 | -12% | -7% | -10% | u | -19%
CCC(C)NC(=O)NC(=O)CSc1nnc(-c2ccccc2F)n1C1CC1 (configuration not stated) | 5 | -9% | -5% | 44% | -3% | 3%
O=C(COc1c(Br)cc(Br)c2cccnc12)N1CCCCC1 | -3 | -8% | -13% | 37% | -11% | u
COc1ccc(S(=O)(=O)N2CCOCC2)cc1C(=O)Nc1ccc(N2CCCCCC2)cc1 | -2 | -5% | x | u | 10µM* | x
CCc1ccc(NC(=O)CC2C(=O)N(c3ccc(OC)cc3)C(=O)N2Cc2cccs2)cc1 (configuration not stated) | x | x | -7% | 15% | -7% | -12%
COc1ccc(N2CCN(C(=O)c3cc(-c4cc(OC)ccc4OC)nc4ccccc34)CC2)cc1 | 7 | 1% | -1% | u | 35µM* | 11µM*
CCOC(=O)N1CCc2c(sc(NCc3sccc3C)c2C(=O)Nc2ccccc2OCC)C1 | x | x | -5% | 7% | u | -23%
Cc1cc(C(=O)O)ccc1-n1c(C)cc(/C=C2\SC(=O)NC2=O)c1C | -58* | -9% | 1% | 31% | -18% | -30%
CCCCCCCc1n[nH]c(=S)n1Cc1ccccc1 | 5 | -9% | -4% | 28% | u | -3%
COc1ccc(NC(=O)CC(C)NCCCN2CCCC2=O)cc1 (configuration not stated) | 2 | 4% | 1% | u | 18µM* | u
COc1cccc(N2C(=O)c3ccccc3C2=O)c1 | x | x | x | x | 4% | x
CCOc1ccc(Oc2ccccc2NC(=O)CN2C(=O)NC3(CCCC3)C2=O)cc1 | 0 | 1% | 1% | 11% | -9% | 0%

Screens from PubChem.
